# Data from PubChem BioAssay AID488922 (Johns Hopkins Ion Channel Center, 2010).
# About 3,800 (1.2%) of roughly 310,000 compounds were called active. The sample holds actives, similar compounds and a random draw of the others, so the mix is not that of the screen.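 How the source made its calls: active means ratio B-score over 3 SD below the library mean, with starting fluorescence within 5 SD of its mean; inactive means the rest, inconclusive results apart.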
# Target: Potassium channel subfamily K member 9 (Homo sapiens) (UniProt Q9NPC2)
# Assay: blockers of human TASK-3 (KCNK9) channel – HEK293 cells, thallium flux, primary screen (AID 488922);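 on B-score: negative B-score means less thallium flux so channel inhibition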
# Conditions: HEK293 KCNK9, FluxOR thallium flux fluorescence, at 10 µM; active compounds read low
# Chain of Potassium channel subfamily K member 9 (Homo sapiens) (Q9NPC2 whole entry, looked up): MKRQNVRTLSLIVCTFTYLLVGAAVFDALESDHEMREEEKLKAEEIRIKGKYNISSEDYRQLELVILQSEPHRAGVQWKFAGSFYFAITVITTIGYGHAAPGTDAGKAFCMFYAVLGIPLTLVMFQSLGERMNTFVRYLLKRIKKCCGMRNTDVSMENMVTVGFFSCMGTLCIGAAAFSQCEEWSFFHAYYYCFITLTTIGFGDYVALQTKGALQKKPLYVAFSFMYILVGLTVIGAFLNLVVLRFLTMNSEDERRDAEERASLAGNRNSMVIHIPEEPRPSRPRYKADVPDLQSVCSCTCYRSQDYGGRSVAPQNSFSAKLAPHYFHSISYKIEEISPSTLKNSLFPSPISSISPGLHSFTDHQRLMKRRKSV
row,SMILES,B-score
1,O=C(Cc1ccccc1)n1nc(-c2ccccc2)nc1NCc1ccco1,-9.15 (active)
2,CCOn1c(SC(C)C)nc2ccccc2c1=O,inactive
3,Cc1cc(C)c2cc(CN(Cc3nnnn3Cc3ccc(F)cc3)C3CCCC3)c(=O)[nH]c2c1,inactive
4,CC1(C)CC(N2CCN(C(c3ccccc3)c3ccccc3)CC2)=CC(=[N+]2CCCCC2)C1,-17.2 (active)
5,Cc1ccc(C2Nc3ccccc3C(=O)N2CCN2CCNC2=O)cc1 (centres undefined),inactive
6,O=C(Nn1c(SCc2ccc([N+](=O)[O-])cc2)nc2ccccc2c1=O)c1ccc(F)cc1,-8.82 (active)
7,CC(=O)Nc1ccc(S(=O)(=O)NNC(=O)CCc2ccccc2)cc1,inactive
8,O=C1[C@H]2[C@@H](c3ccc(Cl)cc3)N3C(=O)N(c4cccc(F)c4)C(=O)[C@@]3(Cc3ccccc3)[C@H]2C(=O)N1C1CCCCC1,inactive
9,COc1ccccc1C(c1nnnn1C(C)(C)C)N1CCN(Cc2ccccc2)CC1 (centres undefined),-21.5 (active)
10,Cc1nn(CC(=O)Nc2nc3ccccc3s2)c(C)c1[N+](=O)[O-],-10.4 (active)
11,COc1cc(C(=O)Nc2oc(-c3ccccc3)c(-c3ccccc3)c2C#N)cc(OC)c1OC,-6.66 (active)
12,CC1CCCCC1NC(=O)COC(=O)Cc1ccc(Br)cc1 (centres undefined),inactive
13,COc1ccc2c(CC(=O)N3CCc4cc(OC)c(OC)cc4C3)coc2c1,inactive
14,Cc1cccc(NC(=O)CN2CCCN(S(=O)(=O)c3ccc(Br)s3)CC2)c1,-14.6 (active)
15,COc1ccccc1N1CCN(C(=O)c2cc3c(-c4ccc(Cl)cc4)nn(C)c3s2)CC1,-13.6 (active)
16,CCOc1ncccc1C(=O)NCCc1ccc(OC)cc1,inactive
17,CCOc1ccc(/C=N/NC(=O)C(C)Sc2ccccn2)cc1OCC (centres undefined),inactive
18,COn1c(-c2ccc(Cl)cc2Cl)nc2ncccc21,inactive
19,CC1Cc2ccccc2N1S(=O)(=O)c1ccc(Cl)nc1 (centres undefined),inactive
20,Cc1ccc(S(=O)(=O)N(CC(=O)Nc2cccnc2)c2ccc(Br)cc2)cc1,inactive
21,COc1cc(Cl)c(C)cc1NC(=O)CSc1nnc(-c2cccnc2)n1Cc1ccco1,inactive
22,COC(=O)N/N=C/c1cn(CCCOc2ccc(C)cc2)c2ccccc12,inactive
23,Cc1ccc(S(=O)(=O)N2CCC(C(=O)NCCC3=CCCCC3)CC2)cc1C,inactive
24,Cc1nn(-c2ccccc2)c(Cl)c1/C=N/NC(=O)c1nn(C)cc1[N+](=O)[O-],inactive
25,Cc1ccc(CSc2nsc(C)c2C#N)cc1,inactive
26,CCCSc1nc(NCc2ccco2)c2c3c(sc2n1)COC(C)(CC)C3 (centres undefined),-9.18 (active)

row,SMILES,B-score
1,CCc1noc(C)c1C(=O)Nc1nc(-c2ccccc2)cs1,inactive
2,O=C(NCc1cc(F)cc(C(F)(F)F)c1)C1CCC(=O)N(C2CCCC2)C1 (centres undefined),inactive
3,Cc1c(/C=N\NC(=O)c2cc3ccccc3o2)c2ccccc2n1C,-6.85 (active)
4,COc1ccc(C2NC(=O)N(C)C(C)=C2[N+](=O)[O-])cc1 (centres undefined),inactive
5,O=C1c2ccccc2S(=O)(=O)N1Cc1c(F)cccc1Cl,inactive
6,O=C(CN1CCN(c2ccc(F)cc2)CC1)Nc1ccccc1,inactive
7,CCc1nnc(NC(=O)CSc2nc(SC)ns2)s1,inactive
8,CCCn1c(SCC(=O)Nc2ccc(C)c(S(=O)(=O)N3CCOCC3)c2)n[nH]c1=O,inactive
9,C/C=N/NC(=O)CCCC(=O)N/N=C/C,inactive
10,CN(C)c1ccc(/C=N\S(=O)(=O)c2ccccc2)cc1,inactive
11,CN(C)S(=O)(=O)c1cccc(NC(=O)COC(=O)C2(c3ccccc3F)CCCC2)c1,inactive
12,O=C1c2ccccc2S(=O)(=O)N1CC(O)Cn1c2ccccc2c2ccccc21 (centres undefined),-10.9 (active)
13,COCCN(Cc1nc(-c2ccc(C(F)(F)F)cc2)no1)C(C)C,inactive
14,Cc1c(Cl)cccc1NC(=S)N(Cc1ccccc1)Cc1cccnc1,inactive
15,O=C(NCc1ccncc1)c1ccc(NS(=O)(=O)c2cccc([N+](=O)[O-])c2)cc1,inactive
16,CCC1CCCCN1C(=S)Nc1ccc(C(C)=O)cc1 (centres undefined),inactive
17,Cc1cc(C)nc(NS(=O)(=O)c2ccc(N3C(=O)C4CCCCC4C3=O)cc2)n1 (centres undefined),inactive
18,CCn1ccnc1CNC(=O)CC1C(=O)NCCN1Cc1ccc(F)cc1Cl (centres undefined),inactive
19,COc1ccc2c3c(c(=O)oc2c1OCC(=O)C(C)(C)C)CCCC3,inactive
20,CCCC(C(=O)n1nc(C)cc1C)C(NS(=O)(=O)c1ccc(C)cc1)c1ccccc1 (centres undefined),inactive
21,N/C(=N\OC(=O)COc1ccc([N+](=O)[O-])cc1)c1ccc(Br)cc1,inactive
22,COc1ccccc1-c1nc(SC)n[nH]1,inactive
23,CC(C)(C)n1nnnc1C(c1ccc2ncccc2c1)N1CCSCC1 (centres undefined),inactive
24,O=C(CCl)NNc1nc(-c2ccccc2)c2cc(Cl)ccc2n1,inactive
25,CCC(C)C(=O)Nc1ccccc1N1CCN(c2ccc(F)cc2)CC1 (centres undefined),inactive
26,COc1cc(/C=C/C(=O)O)cc(S(=O)(=O)Nc2ccccc2C(=O)NCCc2ccccc2)c1OC,inactive

row,SMILES,B-score
1,CCOc1ccc(NC(=O)CN(C)C(=O)COc2cccc(CC)c2)cc1OCC,inactive
2,Cc1ccc(CNC(=O)CCS(=O)(=O)c2ccc3c(c2)CC(C)N3C(=O)C2CC2)o1 (centres undefined),inactive
3,Cn1nc(C(F)(F)F)c(C(=O)Nc2cccc(C(F)(F)F)c2)c1SCc1ccc(Cl)cc1,-7.25 (active)
4,CCOc1ccccc1N1CCN(C(=S)Nc2ccc(S(N)(=O)=O)cc2)CC1,inactive
5,O=C(Cn1nc([N+](=O)[O-])nc1Br)NC1CCCCC1,inactive
6,CN(CCC(=O)Nc1cc(S(=O)(=O)N(C)C)ccc1Cl)CC(=O)Nc1ccc(F)cc1,-12.2 (active)
7,N/C(Cc1ccc([N+](=O)[O-])cc1)=N\OC(=O)COc1ccc2ccccc2c1,-7.84 (active)
8,Cc1c(C(=O)NCC2CCCO2)sc2nc(-c3ccccc3)cn12 (centres undefined),inactive
9,CNC(=S)N1N=C(c2ccccc2)CC1c1ccc(Br)cc1 (centres undefined),inactive
10,COc1cc(C(=O)OCC(=O)N(CC(C)C)C2CCS(=O)(=O)C2)ccc1OCC(C)C (centres undefined),inactive
11,CC(C)N(C(=O)CSc1nc(COc2ccccc2)nc2ccccc12)C(C)C,-17.1 (active)
12,c1coc(CNc2ncnc3ccccc23)c1,inactive
13,CN(C(=O)c1cccc(OC2CCN(S(=O)(=O)N(C)C)CC2)c1)C1CCOC1 (centres undefined),inactive
14,COc1ccc2nc(Nc3nc(-c4cc5ccccc5oc4=O)cs3)sc2c1,-6.66 (active)
15,O=C(CC(NC(=O)c1ccccc1)c1ccccc1)Nc1ccc(F)c(F)c1 (centres undefined),-10 (active)
16,Cc1c(C(=O)N2CC(C)OC(C)C2)sc2nc(-c3ccccc3)cn12 (centres undefined),inactive
17,Cc1ccc2nc(COc3ccc(N(C)S(=O)(=O)c4ccccc4)cc3)cc(=O)n2c1,inactive
18,CCCn1c(=N)n(CC(=O)c2ccc(Cl)c(Cl)c2)c2ccccc21,-7.8 (active)
19,COC(=O)COc1ccc2c(=O)c(Oc3ccccc3Br)coc2c1,inactive
20,c1ccc(C2=Nc3cccc4cccc(c34)N2)cc1,inactive
21,O=C1CCN(CCCc2ccccc2)CCN1CCO,inactive
22,Cc1ccc(C)c(Cn2cnc3c(oc4ccccc43)c2=O)c1,inactive
23,CCc1ccc(C(CNc2nc(C(F)(F)F)nc3ccccc23)N(C)C)cc1 (centres undefined),inactive
24,Cn1ccs/c1=N\S(=O)(=O)c1ccc(C(C)(C)C)cc1,inactive
25,CCOc1ccc(C(C)C)cc1S(=O)(=O)n1nc(C)cc1C,-10.1 (active)
26,CCCCCCOC(=O)NCC(O)c1ccccc1 (centres undefined),inactive

row,SMILES,B-score
1,COc1ccc(N2C(=O)c3ccccc3NC2c2ccc(OC)c(CN3CCOCC3)c2)cc1 (centres undefined),inactive
2,CC(C)(C)NC(=O)Cn1c(SCC(=O)Nc2nccs2)nc2ccccc21,inactive
3,COc1ccccc1OCC(=O)O/N=C(\N)c1ccccn1,inactive
4,COc1cccc(NC(=O)CN(C)CC(=O)Nc2ccc3c(c2)CCC3)c1,inactive
5,O=C1CCN(Cc2ccc([N+](=O)[O-])cc2)CCN1[C@H](CO)Cc1ccccc1,inactive
6,C#CC(C)(C)NC(=O)c1cnc(-c2ccccc2)nc1-c1ccccc1,inactive
7,CC1CCCC(NC(=O)c2cccc(N3CCCC3=O)c2)C1C (centres undefined),inactive
8,COc1ccc(C(=O)Nc2ccccc2C(=O)NCc2ccco2)cc1,inactive
9,O=C(Nc1cc(C(F)(F)F)ccc1Cl)C(=O)N1CCCCC1,inactive
10,O=C(Nc1ccccc1)c1ccco1,inactive
11,Cc1c(C(=O)Nc2ccccn2)oc2ccc(Br)cc12,-9.33 (active)
12,CCOc1ncccc1C(=O)NNC(=O)c1cccc(S(=O)(=O)Nc2ccccc2OC)c1,inactive
13,CCOc1cc(C)c(Cl)cc1S(=O)(=O)n1nnc2ccccc21,inactive
14,COC(=O)c1sccc1NC(=O)c1cc(OC)c(OC)c(OC)c1,inactive
15,CCSC1=NCCN1C(=O)c1ccc(S(=O)(=O)N(CC)CC)cc1,inactive
16,COC(=O)Nc1ncc(CN2CCCCC2)s1,inactive
17,COc1ccc2occ(C(=O)c3ccc(N=C(C)N(C)C)cc3)c2c1,inactive
18,CCCCCCCCCCOC(=O)Cn1c(COc2cccc(OC)c2)[n+](C)c2ccccc21,-17.1 (active)
19,Cc1ccc(C(=O)Cc2nnc(C)s2)cc1,inactive
20,COc1ccc(C2Nc3ccccc3C(=O)N2Cc2ccccc2)cc1Cn1nnc2ccccc21 (centres undefined),-8.45 (active)
21,CCOC(=O)c1sc(=S)n2c1[nH]c(=O)c1ccc(C(=O)OC)cc12,inactive
22,O=C(Nc1ccccc1)N1CCN(C(=O)Nc2ccccc2)CC1,inactive
23,CC1=C(N2CCN(c3ncccn3)CC2)CCC1=O,inactive
24,O=C(O)/C=C/C(=O)NNc1ccc([N+](=O)[O-])cc1,inactive
25,CCc1ccccc1NC1c2ccccc2C(=O)N1c1cccnc1 (centres undefined),inactive
26,OCCCNc1nc(-c2ccccc2)c2cc(Cl)ccc2n1,inactive
